According to PubChem BioAssay (NCATS):
“And” between values parts separate entries of the source, which are not always exact repeats. Equal entries are not always repeated. Inconclusive results are not listed. A call without a number means that no potency is given here. Values without a mark were called inactive. The source made the active and inactive calls. The call rests on the fitted dose curve; in most records, active means well fitted curve in the direction sought with a large enough effect; inconclusive means small, poorly fitted or top-dose-only effect, or another doubt; inactive means no such curve, though single readings can be large; an effect the other way counts as inactive or inconclusive.

Tested on: Tov-21-G
Test: Primary qHTS to identify gynecologic anti-cancer compounds using libraries of approved drugs and bioactive compounds (AID 1345084); further: nearly all actives have a fitted effect of over 55% in size; further: potency means the concentration at half of the fitted maximal effect
Settings: Gynecologic cancer cell panel viability, ATPlite luminescence, 48 h; series mostly up to 57.5 µM
Summary of the method: (§1)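 Cell viability after 48 h drug treatment, ATPlite luminescence readout; five doses.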

Structure (SMILES) | Potency
CC(=O)O[C@]1(C(C)=O)CC[C@H]2[C@@H]3C=C(C)C4=CC(=O)CC[C@]4(C)[C@H]3CC[C@@]21C | inactive
NC(N)=NN=C(/C=C/c1ccc([N+](=O)[O-])o1)/C=C/c1ccc([N+](=O)[O-])o1 | 12.6 µM (active)
CNCCc1ccccn1 | inactive
COc1cc(NS(=O)(=O)c2ccc(N)cc2)ncn1 | inactive
CC(C)NCC(O)c1ccc2ccccc2c1 (stereo not drawn) | inactive
COc1ccc(C(Cl)=C(c2ccc(OC)cc2)c2ccc(OC)cc2)cc1 | inactive
CCN(CC)CCOC(=O)C(Cc1cccc2ccccc12)CC1CCCO1 (stereo not drawn) | inactive
Nc1ccc(C(=O)NCC(=O)O)cc1 | inactive
CCc1oc2ccccc2c1C(=O)c1cc(Br)c(O)c(Br)c1 | inactive
CCN(CC)CCOc1ccc2c(c1)C(=O)c1cc(OCCN(CC)CC)ccc1-2 | 22.4 µM (active)
CCCCN=C(N)N=C(N)N | inactive
Nc1ccc(S(=O)(=O)NCc2ccccc2)cc1 | inactive
CC[N+](C)(CC)CCOC(=O)C(O)(c1ccccc1)C1CCCCC1 (stereo not drawn) | inactive
CC(C)(C)NC[C@H](O)COc1nsnc1N1CCOCC1 | inactive
CC(=O)NC(=O)c1ccccc1O | inactive
O=[N+]([O-])c1cccc(S(=O)(=O)NCCNS(=O)(=O)c2cccc([N+](=O)[O-])c2)c1 | inactive
CCCCc1cc2ccccc2c(OCCN(C)C)n1 | inactive
O=C(Nc1ccccc1)OCC(CN1CCCCC1)OC(=O)Nc1ccccc1 (stereo not drawn) | inactive
CCCN(CCc1cccs1)[C@H]1CCc2c(O)cccc2C1 | inactive
Cc1ccc(S(=O)(=O)NC(=O)NC2CCCC2)cc1 | inactive
CCCCCCCCCCCCOCCOCCOCCOCCOCCOCCOCCOCCOCCO | inactive
O=C1C(CCS(=O)c2ccccc2)C(=O)N(c2ccccc2)N1c1ccccc1 (stereo not drawn) | inactive
O=C(Oc1cccc2cccnc12)c1ccccc1 | inactive
CC(=O)NCCCCCC(=O)O | inactive
Oc1ccc(Cl)cc1Cc1cc(Cl)ccc1O | inactive
Oc1c(Cl)cc(Cl)c(Cl)c1Cc1c(O)c(Cl)cc(Cl)c1Cl | inactive

Tested on: Tov112D
Test: as above
Settings: Gynecologic cancer cell panel viability, ATPlite luminescence, 48 h; series mostly up to 57.5 µM
Summary of the method: as §1

Structure (SMILES) | Potency
C[C@H]1[C@H]2CC[C@H]3[C@@H]4CC=C5C[C@@H](N(C)C)CC[C@]5(C)[C@H]4CC[C@]23CN1C | inactive
CC(=O)O[C@]1(C(C)=O)CC[C@H]2[C@@H]3C=C(C)C4=CC(=O)CC[C@]4(C)[C@H]3CC[C@@]21C | inactive
NC(N)=NN=C(/C=C/c1ccc([N+](=O)[O-])o1)/C=C/c1ccc([N+](=O)[O-])o1 | 17.8 µM (active)
CNCCc1ccccn1 | inactive
O=C(Nc1cccc(C2=NCCN2)c1)Nc1cccc(C2=NCCN2)c1 | inactive
CC[C@]12CCCN3CCc4c(n(c5ccccc45)C(=O)C1)[C@@H]32 | 28.2 µM (active) and 31.6 µM (active)
COc1cc(NS(=O)(=O)c2ccc(N)cc2)ncn1 | inactive
CC(C)NCC(O)c1ccc2ccccc2c1 (stereo not drawn) | inactive
COc1ccc(C(Cl)=C(c2ccc(OC)cc2)c2ccc(OC)cc2)cc1 | inactive
CCN(CC)CCOC(=O)C(Cc1cccc2ccccc12)CC1CCCO1 (stereo not drawn) | inactive
Nc1ccc(C(=O)NCC(=O)O)cc1 | inactive
CCc1oc2ccccc2c1C(=O)c1cc(Br)c(O)c(Br)c1 | inactive
CCCCN=C(N)N=C(N)N | inactive
Nc1ccc(S(=O)(=O)NCc2ccccc2)cc1 | inactive
CC[N+](C)(CC)CCOC(=O)C(O)(c1ccccc1)C1CCCCC1 (stereo not drawn) | inactive
CC(C)(C)NC[C@H](O)COc1nsnc1N1CCOCC1 | inactive
CC(=O)NC(=O)c1ccccc1O | inactive
O=[N+]([O-])c1cccc(S(=O)(=O)NCCNS(=O)(=O)c2cccc([N+](=O)[O-])c2)c1 | inactive
CCCCc1cc2ccccc2c(OCCN(C)C)n1 | inactive
CCCCCN=C(N)N/N=C/c1c[nH]c2ccc(OC)cc12 | 35.5 µM (active)
O=C(Nc1ccccc1)OCC(CN1CCCCC1)OC(=O)Nc1ccccc1 (stereo not drawn) | inactive
CCCN(CCc1cccs1)[C@H]1CCc2c(O)cccc2C1 | inactive
Nc1nc(Cl)nc2c1ncn2[C@@H]1O[C@H](CO)[C@@H](O)[C@@H]1F | 0.316 µM (active)
Cc1ccc(S(=O)(=O)NC(=O)NC2CCCC2)cc1 | inactive
CCCCCCCCNC(C)C(O)c1ccc(SC(C)C)cc1 (stereo not drawn) | inactive
CCCCCCCCCCCCOCCOCCOCCOCCOCCOCCOCCOCCOCCO | inactive
O=C1C(CCS(=O)c2ccccc2)C(=O)N(c2ccccc2)N1c1ccccc1 (stereo not drawn) | inactive
O=C(Oc1cccc2cccnc12)c1ccccc1 | inactive
CC(=O)NCCCCCC(=O)O | inactive
Oc1ccc(Cl)cc1Cc1cc(Cl)ccc1O | inactive

Tested on: not listed separately
Test: Drug repurposing screens with cells derived from glioblastoma tumor samples (AID 1345199); further: nearly all actives have a fitted effect of over 40% in size
Settings: GBM patient neurospheres viability, ATP luminescence, 48 h; at 20 µM (top of the series); tumour line C
Summary of the method: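 Primary testing used CD133+ neurospheres from four GBM patients, seven concentrations, 48 h exposure and ATP-based viability; confirmation added three slower-growing patient lines.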

Structure (SMILES) | activity, negative = cell killing [%]
CC(=O)O[C@]1(C(C)=O)CC[C@H]2[C@@H]3C=C(C)C4=CC(=O)CC[C@]4(C)[C@H]3CC[C@@]21C | -0.988
CNCCc1ccccn1 | -4.84
COc1cc(NS(=O)(=O)c2ccc(N)cc2)ncn1 | 5.16
CCN(CC)CCOC(=O)C(Cc1cccc2ccccc12)CC1CCCO1 (stereo not drawn) | 6.25
CCCCc1cc2ccccc2c(OCCN(C)C)n1 | -4.36
O=C(Nc1ccccc1)OCC(CN1CCCCC1)OC(=O)Nc1ccccc1 (stereo not drawn) | -1.96
O=C1C(CCS(=O)c2ccccc2)C(=O)N(c2ccccc2)N1c1ccccc1 (stereo not drawn) | 4.04
